# Laboratory results reported in the OligoGym collection.
# Molecular target: ZNF100
# Test: pooled miR-30 sensor sort-seq; sequence = guide strand
# Details: shRNA
# Further: reference of the scale not given here.
row,Sequence,sensor-assay potency score (higher = more potent)
1,TAATTTGTTATCATGTTCTTTG,-0.537
2,TTTCTAGTATGTCTTATCTTAT,-1.12
3,TTTCCTATACAAACCCTGCTGA,-0.0321
4,TTTGTAACTGTAAATTGTCATG,-1.22
5,TTCAAAATAAGACTGCACCAGA,0.0757
6,TTGAATTTGAAAATGTATGAAA,-0.873
7,TTCTCCAGTATAACTTACCTTA,-0.393
8,TTAATTTGTTATCATGTTCTTT,-0.0243
9,TATTTGTACAATATTTCTCAAG,-1.35
10,TTTGTTATCATGTTCTTTGTGC,0.633
11,TTAGTGAGGGCTGAGGACCAGT,-0.895

# Molecular target: ZNF135
# Test: as above
# Details: shRNA
row,Sequence,sensor-assay potency score (higher = more potent)
1,TCAAACGTCACTTGCTCCGGGT,-0.579
2,TATTTCTTCAGAGATGCCTTGC,0.235
3,TCTCATTTCTGGAACACTCTGC,0.253
4,TAGAACTGACAGTTTGACTTTG,-0.0496
5,TAACATAGCACTAATGGGCGTT,0.0821
6,TTCTTCAGAGATGCCTTGCTTT,-0.404
7,TTAGAACTGACAGTTTGACTTT,-0.0207
